# Results published in the OligoGym collection.
# Experiments:
# Experiment in all cases: pooled miR-30 sensor sort-seq; sequence = guide strand
# Details in all cases: shRNA
# [1] = molecular target: GPR137
# [2] = molecular target: GPR173
# [3] = molecular target: GPR172A
# [4] = molecular target: GPR3
# [5] = molecular target: GPR89B
# Note: reference of the scale not given here.
sequence,measurement,setting,value
TAGAGCAGGACCATGGCGCCAC,sensor-assay potency score (higher = more potent),[1],-0.353
TAGCGGGTGACGCTGATGCAGA,sensor-assay potency score (higher = more potent),[2],-1.36
TGACATTCGAGGCACAGCATGC,sensor-assay potency score (higher = more potent),[3],-1.17
AGTGCTGTCAGGTTGTAGCAGG,sensor-assay potency score (higher = more potent),[1],-1.93
TTGTCTCTGAATAGTAGGTGAG,sensor-assay potency score (higher = more potent),[4],-1.17
TCAGCTACCATAGACATCTCTT,sensor-assay potency score (higher = more potent),[5],0.143
